The source of these data is PubChem BioAssay (NCATS).

Molecules are shown by their SMILES. Records with an inconclusive call do not appear. The source made the active and inactive calls. Calls come from the whole dose curve; as a rule, active = well fitted cell-killing curve with a large enough effect; inconclusive = small, poorly fitted or top-dose-only effect, or effect the other way; inactive = flat fitted curve, though single readings scatter.
% is set by controls: 0 for no effect and ±100 for the full control effect.

The experiment relates to C33A. The experiment can be described thus: Primary qHTS to identify gynecologic anti-cancer compounds using libraries of approved drugs and bioactive compounds (AID 1345084). Note: nearly all actives have a fitted effect of over 55% in size. Conditions: Gynecologic cancer cell panel viability, ATPlite luminescence, 48 h; series mostly up to 57.5 µM; activity change, negative = cytotoxicity: at the top concentration. The method in brief: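 In this quantitative HTS, cell killing is estimated from loss of ATP-dependent luciferase light. Cells see five compound concentrations over a 48 h exposure.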
For orientation: qHTS replaces the single test concentration by a dilution series.
`O=C(O)c1ccc(S(=O)(=O)N(Cc2ccc(OC(F)(F)F)cc2)c2ncc(C(F)(F)F)cc2Cl)cc1`: the “activity change, negative = cytotoxicity” value is -3.92% (inactive).
As for `COc1ccc(OC)c(-c2ccc(NC(=O)c3ccncc3F)cc2)c1`, the “activity change, negative = cytotoxicity” value was -5.71% (inactive).
The value for `C[C@H]1CC[C@@]2(OC1)O[C@H]1CC3C4CC[C@H]5C[C@@H](O)CC[C@]5(C)C4=CC(=O)[C@]3(C)[C@H]1[C@@H]2C` (some centres not stated) was 3.9% [at 25.3 µM] (inactive); that for `O=C1c2ccc(Nc3ccc(F)cc3F)cc2CCc2ccc(OCC(O)CO)cc21` (configuration not stated) was 0.31% (inactive).
With `COC(=O)C1=COC(O[C@@H]2O[C@H](CO[C@@H]3O[C@H](COC(=O)/C=C\c4ccc(O)cc4)[C@@H](O)[C@H](O)[C@H]3O)[C@@H](O)[C@H](O)[C@H]2O)C2C(CO)=CCC12` (some centres not stated), the “activity change, negative = cytotoxicity” value was -31.4% [at 25.3 µM] (inactive).
The value for `CC1(C)OC[C@H](NC(=O)Nc2ccc(Br)cc2Br)[C@H](c2ccccc2)O1` was -1.93% (inactive); that for `COc1ccc(C(=O)Nc2c(Cl)cncc2Cl)cc1OC1CCCC1` was 9.37% (inactive).
